# Assay results as given in ChEMBL document CHEMBL1157539, “Thousands of chemical starting points for antimalarial lead identification” (Nature, 2010).
# Test system: Plasmodium falciparum
# Assay: GSK_TCMDC: Inhibition of Plasmodium falciparum 3D7 in whole red blood cells, using parasite LDH activity as an index of growth. Test compounds present at 2uM
# Type: functional
row,Structure (SMILES),Inhibition [%]
1,OC(CNc1ccnc(Nc2cccc(Cl)c2)n1)c1cccc(C(F)(F)F)c1 (configuration not stated),100
2,CC(=NNC(N)=O)C1=C(O)C(c2ccccc2)N(C2CCCCC2)C1=O (configuration not stated),93
3,Cc1ccccc1CNc1noc(-c2c(-c3ccccc3)noc2C)n1,94
4,CC(C)CNCc1ccc(-c2ccc(CN(C(=O)NCCc3ccccc3)C3CCN(Cc4ccccc4)CC3)cc2)cc1.O=C(O)C(F)(F)F,98
5,Cn1nccc1C(=O)NCCNCc1cccc(-c2csc(-c3nc4ccccc4[nH]3)c2)c1.O=C(O)C(F)(F)F,100
6,CC1(C)N=C(N)N=C(N)N1O.Cl,93
7,O=C(N[C@@H](Cc1ccccc1)C(=O)O)c1cc(-c2ccc(F)cc2)no1.O=C(N[C@@H](Cc1ccccc1)C(=O)O)c1conc1-c1ccc(F)cc1,96
8,Cc1cccc2nc(-c3cccc(-c4cccc(NC(=O)c5cncn5C)c4)c3)[nH]c12,100
9,O=C(Nc1ccc(Oc2ccccc2)cc1)N(CCN1CCCC1)Cc1ccc(-c2ccc(CN3CCNCC3)cc2)cc1.O=C(O)C(F)(F)F,88
10,Fc1ccc(C=NN=c2cc[nH]c3ccccc23)cc1,100
11,CC(C)[C@H](NCC(=O)c1ccccc1)C(=O)O.Cl,99
12,COc1ccc(-c2ccc(NC(=O)c3ccc(C#N)cc3)cc2)cc1CN1CCC(O)CC1.O=C(O)C(F)(F)F,94
13,O=C(NC1CCN(CCN2CCC(c3cn(CCO)c4ccccc34)CC2)CC1)c1ccc(-c2ccc(C(F)(F)F)cc2)cc1,98
14,COc1ccc(CC(=O)NC(CCN2CCC3(CCc4ccccc43)CC2)c2ccc(Cl)c(Cl)c2)cc1 (configuration not stated),90
15,O=C(c1ccc(-c2ccc(-c3nc4cc(C(F)(F)F)ccc4[nH]3)s2)cc1)N1CCN(CCc2ccccc2)CC1,98
16,CCOc1cc2c(cc1S(=O)(=O)c1ccc(COc3ccc(C(F)(F)F)cc3)cc1)CCN(C)CC2.Cl,87
17,Cc1cc(C(=O)CN2C(=O)NC(C)(c3ccc4ccccc4c3)C2=O)c(C)n1Cc1ccco1 (configuration not stated),97
18,Cc1ccc(NC(=O)N2CCCN(CCCCCNC(=O)/C=C/c3ccc(Cl)c(Cl)c3)CC2)cc1,99
19,CCn1c(-c2nonc2N)nc2c(-c3ccccc3)ncc(OCCCCNCCc3ncc[nH]3)c21.O=C(O)C(F)(F)F,92

row,Structure (SMILES),Inhibition [%]
1,O=C(O)C(F)(F)F.O=S(=O)(NCCN1CCCC1)c1ccc(-c2ccc(CNCc3ccc(F)cc3)cc2)cc1F,82
2,CN(C)c1ccc(OCCCCCCOc2ccccc2)cc1.Cl,85
3,Cc1ccc(Nc2nc(C)cc(N3CCN(CCc4ccccc4)CC3)n2)cc1,93
4,O=C(NCCNc1ccnc(Nc2ccc(F)cc2)n1)Nc1ccccc1F,93
5,CC12CCC(=O)N1C(C(=O)Nc1cccc(C(=O)Nc3cccc(C(F)(F)F)c3)c1)CS2 (configuration not stated),92
6,COc1ccccc1NC(=O)Nc1ccc(-c2cccc(-c3nc4ccccc4[nH]3)c2)cc1,100
7,CCC(CC)N1C(=O)C(c2ccccc2)(c2ccccc2)N=C1N.O=CO,96
8,Cc1cc(NC2CCCC2)nc(Nc2ccccc2C)n1,88
9,O=C(Cn1c(SCc2cccc(F)c2F)cc(=O)c2ccccc21)N(CCCn1ccnc1)Cc1ccc(-c2ccc(C(F)(F)F)cc2)cc1,99
10,COc1ccc(CNCc2ccccc2)cc1-c1cccc(S(=O)(=O)NCCN2CCCC2)c1.O=C(O)C(F)(F)F,98
11,COc1ccc(C(c2ccc(N(C)C)cc2)c2ccc(N(C)C)cc2)cc1,100
12,COc1cc2nc(N3CCC(CNC(=O)c4ccc(-c5ccccc5)cc4)CC3)nc(N)c2cc1OC,93
13,CCN(CC)CCN(Cc1ccc(-c2ccc(C(F)(F)F)cc2)cc1)C(=O)Cn1cc(CCCCc2cccc(F)c2F)c(=O)c2ccccc21.O=C(O)C(O)C(O)C(=O)O,90
14,COc1ccc2ccccc2c1C=NN=c1cc(C)[nH]c2c(C)cccc12,100
15,CN1CCN(c2ccc3nccc(CCN4CCC(NCc5ccc6c(n5)NC(=O)CO6)CC4)c3n2)CC1.Cl,97
16,CC(CN(C)C)C(=O)Nc1ccc(-c2ccc(-c3nc4ccccc4[nH]3)s2)cc1 (configuration not stated),100
17,NCCNc1ccc([N+](=O)[O-])cc1C(=O)Nc1cccc(Cl)c1,85
18,Cl.OCCNc1nc(Nc2ccccc2)nc2ccccc12,93
